DAX1 inh-1 = DAX1 (NR0B1) inhibition, primary screen. inhibition, % at 6.8 µM. hit rate 1.1% among 370,000. HEK293T StAR-luciferase reporter, SF-1/DAX-1 repression relief;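 active = inhibition above the mean over all tested compounds plus 3 SD, cut at about 3.6% in these data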;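 also: higher inhibition means more luminescence from relief of DAX-1 repression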
hgDAF-12 ag = agonists of H. glycines DAF-12 nuclear receptor; HEK293 GAL4-hgDAF12 UAS-luciferase reporter, agonist luminescence; normalized to butyrate control; activation, % at 6.8 µM; hit rate 1.8% among 370,000; AID 687014;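 active = activation above a cutoff set at the mean of all screened compounds plus 3 SD, cut at about 10% in these data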
DAX1 inh-2 = inhibits human nuclear receptor DAX1. P51843. HEK293 Gal4-DAX1 luciferase reporter, luminescence. inhibition, % at 6.75 µM. hit rate 0.99% among 340,000;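 active = inhibition above the mean over all tested compounds plus 3 SD, cut at about 4.2% in these data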;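 also: inhibition shows as a rise in luminescence from relieved DAX1 repression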
Wee1 degr inh = inhibitors of human Wee1 degradation. reporter increase, % at 5 µM. hit rate 1.2% among 220,000. HeLa Luc-Wee1K328M stability, luciferase luminescence; 100% = proteasome inhibitor MG132 effect;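 active = activation above the mean of all tested compounds plus 3 SD, set per screening run, cut at about 8.8% in these data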;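 also: cells exposed to compound for 20 h before luminescence read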
hcDAF-12 act = activates DAF-12 receptor from parasite H. contortus | HEK293 hcDAF-12 lit1-tk-luc reporter, luminescence; 0% DMSO, 100% Δ7-dafachronic acid | activation, % at 6.8 µM | AID 652067 | hit rate 1.4% among 370,000;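 active = activation above the mean of all tested compounds plus 3 SD, cut at about 5.5% in these data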
ssDAF-12 act = activators of S. stercoralis DAF-12 nuclear receptor. activation, % at 6.8 µM. hit rate 1% among 370,000. HEK293 ssDAF-12/GRIP1 lit1-tk-luc reporter, luminescence; % of 3 µM dafachronic acid response;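 active = activation above the mean over all tested compounds plus 3 SD, cut at about 0.9% in these data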
Numbers stand for hits. Only some compounds are listed: those with a hit (about 4.6% of all), similar ones and a draw of the others.

How did O=C(N/N=C/C=C\c1ccco1)c1ccccn1 do in these assays?
DAX1 inh-1: inactive; hgDAF-12 ag: inactive; DAX1 inh-2: inactive; Wee1 degr inh: inactive; hcDAF-12 act: inactive; ssDAF-12 act: inactive

What do the screens show for `Cc1ccc(Cn2c(SCC(=O)N(C)C3CCS(=O)(=O)C3)nc3ccccc3c2=O)cc1` (centres undefined)?
DAX1 inh-1: inactive; hgDAF-12 ag: inactive; DAX1 inh-2: inactive; hcDAF-12 act: inactive; ssDAF-12 act: inactive

Results for O=C(CC1C(=O)OCN1C(=O)OCc1ccccc1)OCC(=O)c1ccccc1 (centres undefined) ?
DAX1 inh-1: inactive; hgDAF-12 ag: inactive; DAX1 inh-2: 4.9; Wee1 degr inh: inactive; hcDAF-12 act: inactive; ssDAF-12 act: inactive

What do the screens show for `CC(C)CNC(=O)CN(C1CCCCC1)S(C)(=O)=O`?
DAX1 inh-1: inactive; hgDAF-12 ag: inactive; DAX1 inh-2: inactive; Wee1 degr inh: inactive; hcDAF-12 act: inactive; ssDAF-12 act: inactive

Results for CCn1c(/C=C/c2ccccc2[N+](=O)[O-])nc2ccccc2c1=O ?
DAX1 inh-1: inactive; hgDAF-12 ag: inactive; DAX1 inh-2: inactive; Wee1 degr inh: inactive; hcDAF-12 act: inactive; ssDAF-12 act: inactive

How did COc1ccc(C(=O)Cn2nc(CNc3ccc(Br)cc3)[n+]3c2CCCCC3)cc1 do in these assays?
DAX1 inh-1: inactive; hgDAF-12 ag: inactive; DAX1 inh-2: inactive; Wee1 degr inh: inactive; hcDAF-12 act: inactive; ssDAF-12 act: inactive

Results for CCCCCn1cnc2sc(-c3ccccc3)cc2c1=O ?
DAX1 inh-1: inactive; hgDAF-12 ag: inactive; DAX1 inh-2: inactive; Wee1 degr inh: inactive; hcDAF-12 act: inactive; ssDAF-12 act: inactive

How did O=C(COc1ccccc1F)Nc1cc(S(=O)(=O)Nc2cccc(Cl)c2)ccc1O do in these assays?
DAX1 inh-1: inactive; hgDAF-12 ag: inactive; DAX1 inh-2: inactive; hcDAF-12 act: inactive; ssDAF-12 act: inactive

How did O=C(Cc1cccc(NC(=O)C2CCN(C(=O)c3ccccc3)CC2)c1)Nc1cccc(C(=O)N2CCCCC2)c1 do in these assays?
DAX1 inh-1: inactive; hgDAF-12 ag: inactive; DAX1 inh-2: inactive; hcDAF-12 act: inactive; ssDAF-12 act: inactive

Results for CC(C)C(=O)Nc1ccc2nn(-c3ccc(F)cc3)nc2c1 ?
DAX1 inh-2: inactive

Results for Cc1ccc(NC(=S)NC(=O)C2CC2)c(C)c1 ?
DAX1 inh-1: 4.0; hgDAF-12 ag: inactive; DAX1 inh-2: inactive; hcDAF-12 act: inactive; ssDAF-12 act: inactive

How did O=C1NC2(CCCCC2)C(=O)N1c1ccccc1 do in these assays?
DAX1 inh-1: inactive; hgDAF-12 ag: inactive; DAX1 inh-2: 5.8; Wee1 degr inh: inactive; hcDAF-12 act: inactive; ssDAF-12 act: inactive

What do the screens show for `CC1=C(O)c2ccccc2C(=O)C1=O`?
DAX1 inh-1: inactive; hgDAF-12 ag: inactive; hcDAF-12 act: inactive; ssDAF-12 act: inactive

How did O=C(NCc1cccnc1)c1ccc2c(c1)N(Cc1ccccc1)CCS2 do in these assays?
DAX1 inh-1: inactive; hgDAF-12 ag: inactive; DAX1 inh-2: 6.0; Wee1 degr inh: inactive; hcDAF-12 act: inactive; ssDAF-12 act: inactive

What do the screens show for `CCOc1ccc(CCNC(=O)COC(=O)COc2ccc(Cl)cc2)cc1OCC`?
DAX1 inh-1: 3.8; hgDAF-12 ag: inactive; DAX1 inh-2: inactive; hcDAF-12 act: inactive; ssDAF-12 act: inactive

What do the screens show for `COC(=O)c1scc(C)c1N/N=C(\C)c1ccc(F)cc1`?
DAX1 inh-1: inactive; hgDAF-12 ag: inactive; DAX1 inh-2: inactive; Wee1 degr inh: inactive; hcDAF-12 act: inactive; ssDAF-12 act: 1.0

Results for CC(C)NC(=O)C1C(c2ccc(C(F)(F)F)cc2)=Nc2ccccc2N1C(=O)c1cccc2ccccc12 (centres undefined) ?
DAX1 inh-1: inactive; hgDAF-12 ag: inactive; hcDAF-12 act: inactive; ssDAF-12 act: 1.1

How did Cn1c(=O)n(C)c2cc(NC(=O)CSc3nc4ccccc4c(=O)[nH]3)ccc21 do in these assays?
DAX1 inh-1: inactive; hgDAF-12 ag: inactive; DAX1 inh-2: 4.7; hcDAF-12 act: inactive; ssDAF-12 act: inactive
